Bioassay records deposited in PubChem by National Center for Advancing Translational Sciences (NCATS).
The entries come from a sample that favours hits as a whole.
Pin1 inh: human Pin1 inhibition. AID 504891. Q13526. Potency, µM (top dose mostly 115 µM), without a hit: at the top dose activity, negative = inhibition, most hits filed as inhibitors. hit rate 0.009% among 390,000. Pin1 FP peptide displacement, HiFluor488, 10 min; active = well fitted inhibition curve with a large enough effect in the polarisation, with a control signal flat, not every such curve was filed as active; inconclusive = small, poorly fitted or top-dose-only effect, or effect the other way, or a change in a side signal; inactive = no such curve, though single readings can be large or run the other way; the % refers to the polarisation; note: potency is the fitted concentration of half-maximal effect
Target sequence (Q13526 whole entry, looked up): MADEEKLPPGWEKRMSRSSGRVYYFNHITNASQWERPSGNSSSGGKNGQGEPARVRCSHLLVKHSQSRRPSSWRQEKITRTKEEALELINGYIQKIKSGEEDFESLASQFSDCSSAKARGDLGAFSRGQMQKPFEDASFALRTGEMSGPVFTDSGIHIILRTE
PI4K2A block: blocks human PI4K2A kinase activity | hit rate 0.13% among 420,000 | activity change, negative = inhibition, % at 76.9 µM | AID 1346378 | purified PI4K2A, ADP-Glo luminescence, 1 h; active compounds read low | Q9BTU6; in the data active = activity change below about -50%; inconclusive = mostly about -30% to -49%;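 note: -100% = wells without enzyme as full effect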
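ADP-Glo luminescence measured ADP generated by PI4K2A enzyme (4 ug/mL before mixing) with 1.2 mM PI substrate (pre-mix) and 300 microM ATP (pre-mix). Tris pH7.5 buffer with MgCl2, Triton X-100; 1 h reaction at ambient temperature.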
PI5P4Ka inh: blocks human PI5P4K alpha kinase activity; P48426; PI5P4Kalpha enzyme, ADP-Glo luminescence, 60 min; active compounds read low; max response, %; hit rate 1.2% among 330,000; active = max response of -50% or lower; inconclusive = between -30% and -50%; inactive = -30% or higher; note: value at the top dose of about 77 µM
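PI5P4Kalpha ADP-Glo assay; 5 microM ATP final; 60 min RT reaction; HEPES pH 7.4/EGTA/CHAPS, 5% DMSO; controls lacking substrate or enzyme; luminescent end-point.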
Tb PFK inh: inhibitors of T. brucei phosphofructokinase. T. brucei PFK, ADP-Glo luminescence. Potency, µM (titrated, usually from 57.5 µM), without a hit: at the highest dose activity, negative = inhibition, hits mostly inhibitors. hit rate 0.17% among 330,000. AID 485367;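 note: potency is the fitted concentration of half-maximal effect; 0% = uninhibited 1x PFK enzyme wells and -100% = no-enzyme wells; nearly all actives have a fitted effect of over 60% in size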
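PFK 1.25 nM, F6P 0.5 mM, ATP 0.1 mM, 0.1 M TEA pH 8.0, 5 mM MgCl2, 0.01% Tween20, 0.1% BSA; 45 min RT. ADP-Glo readout. qHTS titration up to 57 uM; curves fitted, compounds curve-classed.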
Tb PGK inh: inhibitors of T. brucei phosphoglycerate kinase; P07378; PGK/GAPDH coupled, Kinase-Glo luminescence, 60 min; Potency, µM (top dose mostly 57.5 µM), for the others: at the top dose activity change, negative = inhibition, most hits filed as inhibitors; hit rate 0.043% among 380,000; AID 602233; note: potency is the fitted concentration of half-maximal effect; nearly all actives have a fitted effect of over 60% in size
Target sequence (P07378 whole entry, looked up): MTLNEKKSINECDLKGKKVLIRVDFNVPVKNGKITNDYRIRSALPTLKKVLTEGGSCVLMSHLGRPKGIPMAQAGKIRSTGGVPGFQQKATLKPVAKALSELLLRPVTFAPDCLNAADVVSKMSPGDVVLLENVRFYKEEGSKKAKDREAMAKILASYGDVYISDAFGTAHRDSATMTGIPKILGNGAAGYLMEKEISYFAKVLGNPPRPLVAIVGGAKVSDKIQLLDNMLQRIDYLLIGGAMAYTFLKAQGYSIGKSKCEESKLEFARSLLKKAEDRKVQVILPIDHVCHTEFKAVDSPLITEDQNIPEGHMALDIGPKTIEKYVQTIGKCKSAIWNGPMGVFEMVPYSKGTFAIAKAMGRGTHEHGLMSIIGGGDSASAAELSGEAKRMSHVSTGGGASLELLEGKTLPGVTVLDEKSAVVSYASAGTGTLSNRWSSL
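Luminescent ATP detection (Kinase-Glo Plus) follows a 60-minute room-temperature incubation, with wells lacking PGK as controls. Buffer: 100 mM TEA (pH 7.6), 5 mM MgCl2, 0.01% Tween-20. Coupling enzyme GAPDH (100 nM final) supplies unstable 1,3-BPG in-well.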
* = called active by the depositor; i = inactive; ? = inconclusive; . = no result shown; ! = repeats disagree. Unless noted, calls come from the whole dose curve; as a rule, active = well fitted curve in the direction sought with a large enough effect; inconclusive = small, poorly fitted or top-dose-only effect, or another doubt; inactive = no such curve, though single readings can be large; an effect the other way counts as inactive or inconclusive. Unless noted, % is set by controls: 0 for no effect and ±100 for the full control effect.

SMILES | Pin1 inh | PI4K2A block | PI5P4Ka inh | Tb PFK inh | Tb PGK inh
CCc1cc(=O)oc2cc(C)c(CN3CCCC(C)C3)c(O)c12 (stereo unspecified) | ? | -50.9* | . | ? | -4.7%
Cc1ccc(NC(=O)CCC(=O)c2cccs2)cc1 | 2.8% | 0.9 | -8.4 | 2.7% | 3.2%
CCCCN(C)C(=O)c1cc2cc3ccc(OC)cc3nc2s1 | 1.6% | -55.3* | -10.6 | -6.8% | ?
Cc1ccc(NC2=Nc3ccccc3N3C2=Nc2c(c(C)nn2-c2ccccc2)C3c2ccc(O)c(O)c2)cc1 (stereo unspecified) | ? | -12.0 | -74.7* | 0.4% | -9.0%
Cc1cccc(-n2nnnc2SCC(=O)NCC2CCCO2)c1 (stereo unspecified) | -7.5% | -5.8 | 1.2 | 3.9% | -1.8%
Cc1ccccc1OCC(=O)NNC(=O)Cc1ccc(S(=O)(=O)N2CCOCC2)s1 | 0.2% | 9.2 | -1.9 | 0.0% | -5.3%
CCOC(=O)Nc1sc(C)nc1-c1ccccc1 | 11.2% | 8.0 | . | -3.7% | -2.4%
C/C(=N\NC(=O)c1ccc(CN2CCc3ccccc3C2)cc1)c1ccccc1O | 36.2% | 7.1 | -87.1* | -3.2% | -5.8%
O=C(NC1CCCCC1)c1ccc(Cn2c(SCc3ccc(F)cc3)nc3cccnc32)cc1 | 19.2% | -3.0 | . | . | -8.2%
COc1c(O)c(=O)n2c3ccccc3c3ccnc1c32 | -1.0% | -2.1 | -4.4 | -0.7% | -3.5%
COc1ccc2cnnc(SCC(=O)Nc3ccc(C(C)=O)cc3)c2c1OC | -0.7% | -2.2 | -4.0 | 7.8% | 1.4%
Cc1ccccc1N1CCN(C2=NC(=O)/C(=C/c3cn[nH]c3-c3ccccc3)S2)CC1 | 3.0% | 1.9 | -61.5* | 1.8% | -6.5%
CC(=O)Nc1ccc2c(O)cc(S(=O)(=O)O)cc2c1 | ? | -5.9 | -22.2 | . | -7.8%
O=C(c1ccco1)N1CCN(C(=O)c2cc(-c3ccccc3)nc3ccccc23)CC1 | -1.5% | 1.2 | -2.3 | 0.1% | -8.7%
CCOCCCNC(=O)/C(C#N)=C/c1cc(Br)c(O)c(Br)c1 | -4.9% | -1.3 | -101.0* | 2.8% | i
N#CC(CCc1ccc([N+](=O)[O-])cc1)(CCc1ccc([N+](=O)[O-])cc1)C(N)=O | ? | -6.0 | -84.6* | . | 5.1%
Cc1ccc(Nc2n[nH]c(=S)s2)cc1C | . | 3.4 | -73.9* | . | -2.4%
Cc1csc(=O)n1CC(=O)Nc1nc2ccccc2s1 | -1.2% | -0.4 | -21.7 | 0.6% | -6.6%
CC(=O)Nc1cccc2cc(S(=O)(=O)O)ccc12 | . | -0.9 | -13.4 | . | .
O=C(COC(=O)CCN1C(=O)/C(=C\C=C\c2ccccc2)SC1=S)Nc1cc(F)ccc1F | ? | 12.9 | -51.1* | -4.2% | i
CCOC(=O)CSC1=C(C#N)C(=O)NC2(CCCCC2)S1 | 4.0% | -18.8 | -51.6* | ? | -9.0%
O=C(COC(=O)/C=C/c1cccc(Cl)c1)Nc1cccc(S(=O)(=O)NC2=NCCC2)c1 | -6.1% | 1.0 | 4.1 | 1.4% | -8.7%
O=C(COC(=O)c1ccc(S(=O)(=O)NCc2ccco2)cc1)Nc1ccc(Cl)cn1 | 8.8% | -52.5* | ? | 4.5% | -24.7%
O=S(=O)(Nc1cc(Sc2cccc3cccnc23)c(O)c2ccccc12)c1ccc(F)cc1 | ? | 2.1 | -18.8 | -2.0% | -8.4%
Cc1cccc[n+]1C1C(c2ccccc2)C(C#N)=C(C(=C=[N-])C#N)NC1(O)C1CC1 (stereo unspecified) | ? | -4.0 | -73.7* | 1.4% | -14.6%
SMILES | Pin1 inh | PI4K2A block | PI5P4Ka inh | Tb PFK inh | Tb PGK inh
CC(C)CC(=O)Nc1ccc(C(=O)OCc2cc(=O)n3nc(C4CCCCC4)sc3n2)cc1 | -4.3% | 4.3 | . | . | -6.1%
O=C(COC(=O)C1COc2ccccc2O1)Nc1ccc2c(c1)CCC2 (stereo unspecified) | 0.2% | 5.9 | 2.0 | -3.5% | -7.9%
CC1CSc2n(-c3cccc(C(F)(F)F)c3)cc(-c3ccccc3)[n+]21 (stereo unspecified) | -2.2% | 0.8 | -1.0 | -3.6% | -5.5%
COCCN(CCOC)C(=O)CC(=O)N(CCOC)CCOC | -3.3% | -0.6 | . | 6.7% | 2.1%
O=C(c1ccc([N+](=O)[O-])cc1)N1CCN(C(=O)c2ccco2)CC1 | -12.6% | 2.1 | 2.2 | 4.2% | i
COc1ccc(-c2cn3c(n2)sc2cc(C(=O)NCc4ccccc4)ccc23)cc1 | 4.0% | -10.2 | . | . | 1.9%
O=C(NCc1ccc2c(c1)OCO2)c1ccc(Br)cc1 | 2.0% | -2.4 | 0.9 | -10.5% | -2.3%
COc1ccc(N2CCN(C(=O)CCS(=O)(=O)c3ccc4c(c3)NC(=O)CO4)CC2)cc1 | -1.2% | 5.4 | 0.2 | 3.9% | i
COc1ccc(OC)c2cc3ccccc3cc12 | . | -23.9 | -60.3* | . | -5.4%
CCOC(=O)Nc1cc2c(c(N)n1)N=C(c1ccccc1)CN2 | ? | -11.0 | -67.8* | . | -0.7%
N[C@@H](Cc1cc(I)c(O)c(I)c1)C(=O)O | 0.3% | -2.4 | -98.0* | -3.7% | -5.9%
COc1cc(O)c(C(C)=O)c(CC(=O)O)c1 | . | -9.9 | -13.2 | -3.1% | 15.8µM*
N=C1/C(=C\c2ccc(-c3ccc(C(=O)O)cc3)o2)C(=O)N=C2SC=C(c3ccccc3)N12 | ? | -10.0 | -70.3* | 0.0% | -13.5%
CCOC(=O)Cc1nnc(Nc2cccc(C)c2)c2ccccc12 | 0.8% | -0.5 | 0.2 | . | -0.8%
COc1ccc(C(=O)OCC(=O)c2ccco2)cc1[N+](=O)[O-] | . | 0.2 | -58.8* | . | -9.0%
COC(=O)c1c(NC(=O)COC(=O)c2ccc(NC(=O)CC#N)cc2)sc2c1CCCCC2 | ? | -19.3 | -61.8* | ? | ?
O=C(N/N=C/c1cc(Br)c(O)c(Br)c1O)c1cccnc1 | 21.5% | -3.5 | -59.4* | ? | .
CCCCOc1cc(=O)[nH]c(=O)[nH]1 | 1.8% | -51.2* | -5.4 | -11.4% | -1.1%
O=S(=O)(O)c1ccc(O)c2cc(Nc3ccccc3)ccc12 | 8.49µM* | ? | -104.8* | . | 5.01µM*
O=C(COc1cccc(F)c1)NNC(=O)c1cccc(-n2cccc2)c1 | 12.7% | -22.0 | -62.8* | -15.1% | -0.7%
COc1ccc(NC(=O)N(C)C[C@H]2OCc3cnnn3CCCC(=O)N([C@H](C)CO)C[C@@H]2C)cc1 | . | 1.5 | 0.7 | . | 1.0%
O=c1cc(-c2ccc(O)cc2)oc2cc(O)cc(O)c12 | ? | -0.7 | ? | . | -0.2%
CCc1ccc(/C=N/Nc2ncnc3nc[nH]c23)cc1 | 1.6% | -11.1 | -56.3* | 0.4% | -3.5%
CN(C)S(=O)(=O)Oc1cccc(C(=O)Nc2cccc(Cl)c2)c1 | 0.9% | -0.4 | 6.1 | -6.2% | 6.7%
O=C(NNc1cccc(Cl)n1)c1ccc(Cl)cc1Cl | -5.2% | -1.9 | -1.0 | -5.4% | 0.7%
CCOC(=O)C1=C(C)N(CCCC(=O)O)C(=O)NC1c1ccc2ccccc2c1 (stereo unspecified) | -8.8% | 5.1 | -74.9* | . | -6.4%
CCOc1cccc2c1Oc1nc(-c3ccccc3)nc(SCC(=O)Nc3ccc(F)cc3)c1C2 | 1.6% | 0.7 | . | . | 3.3%
O=C1NN(c2ccccc2)C(=O)/C1=C\c1ccc(-c2cc([N+](=O)[O-])ccc2O)o1 | . | -6.6 | -68.7* | -6.7% | ?
CCOc1cc(/C=C2/C(=N)N3C(=NC2=O)SN=C3S(=O)(=O)CC)ccc1OC(=O)c1ccco1 | 43.6% | -12.0 | ? | -4.0% | -4.7%
